Reference: publication PMC4081100, “A DNA-binding-site landscape and regulatory network analysis for NAC transcription factors in Arabidopsis thaliana”

How the values were obtained:
Experiment in all cases: universal protein binding microarray (PBM); transcription factors of Arabidopsis thaliana; high values mean tight binding
[1] = target: T1, GST-ANAC092(1-176) (Arabidopsis thaliana, UniProt Q9FKA0 1-176); conditions: protein: recombinant; tags: GST; chain copies: 2; dsDNA, one strand shown
T1 sequence: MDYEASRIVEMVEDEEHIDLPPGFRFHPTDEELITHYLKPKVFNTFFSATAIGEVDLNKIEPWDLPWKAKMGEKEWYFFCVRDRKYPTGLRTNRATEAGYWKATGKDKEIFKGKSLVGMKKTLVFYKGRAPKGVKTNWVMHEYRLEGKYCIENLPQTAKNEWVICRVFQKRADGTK
Summary of the method: (§1)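 GST-tagged proteins (NAC-domain, full-length or DNA-binding-domain) were induced in cells, with zinc acetate supplied for zinc-finger proteins, then purified on glutathione–Sepharose 4B. Each was tested in duplicate at 200 to 500 nM final on custom all-10-mer Agilent 4 × 180K arrays rendered double-stranded by primer extension. The binding value is the normalised enrichment score (E-score) across gapped and ungapped 8-mers.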

[2] = target: GST-NTL6(1-168) (Arabidopsis thaliana, UniProt Q9SCK6 1-168); conditions: protein: recombinant; tags: GST; chain copies: 2; dsDNA, one strand shown
GST-NTL6(1-168), sequence (Q9SCK6 1-168): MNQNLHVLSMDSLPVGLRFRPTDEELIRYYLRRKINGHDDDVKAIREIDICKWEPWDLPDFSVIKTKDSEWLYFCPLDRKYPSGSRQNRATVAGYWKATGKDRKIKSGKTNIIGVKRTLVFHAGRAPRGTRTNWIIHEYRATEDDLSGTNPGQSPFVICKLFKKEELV
Summary of the method: as §1

[3] = target: T2, GST-ANAC019 NAC domain (Arabidopsis thaliana, UniProt Q9C932 14-162); conditions: protein: recombinant; tags: GST; chain copies: 2; dsDNA, one strand shown
T2 sequence: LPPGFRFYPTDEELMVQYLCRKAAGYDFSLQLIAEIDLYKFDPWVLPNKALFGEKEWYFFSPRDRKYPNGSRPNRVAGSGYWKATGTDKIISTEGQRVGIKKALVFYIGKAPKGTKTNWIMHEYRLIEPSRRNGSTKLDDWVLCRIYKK
Summary of the method: as §1

[4] = target: T3, GST-ANAC092(1-285) full length (Arabidopsis thaliana, UniProt Q9FKA0 1-285); conditions: protein: recombinant; tags: GST; chain copies: 2; dsDNA, one strand shown
T3 sequence: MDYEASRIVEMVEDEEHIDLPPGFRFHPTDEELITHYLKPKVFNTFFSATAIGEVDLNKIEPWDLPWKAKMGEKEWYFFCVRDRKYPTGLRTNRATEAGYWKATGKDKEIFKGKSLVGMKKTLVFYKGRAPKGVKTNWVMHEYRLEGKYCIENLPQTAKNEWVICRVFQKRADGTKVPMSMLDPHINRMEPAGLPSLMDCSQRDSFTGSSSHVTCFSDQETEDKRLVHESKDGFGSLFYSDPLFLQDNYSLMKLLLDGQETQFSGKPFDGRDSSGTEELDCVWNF
Summary of the method: as §1

[5] = target: T4, GST-NST2(1-184) (Arabidopsis thaliana, UniProt Q9M274 1-184); conditions: protein: recombinant; tags: GST; chain copies: 2; dsDNA, one strand shown
T4 sequence: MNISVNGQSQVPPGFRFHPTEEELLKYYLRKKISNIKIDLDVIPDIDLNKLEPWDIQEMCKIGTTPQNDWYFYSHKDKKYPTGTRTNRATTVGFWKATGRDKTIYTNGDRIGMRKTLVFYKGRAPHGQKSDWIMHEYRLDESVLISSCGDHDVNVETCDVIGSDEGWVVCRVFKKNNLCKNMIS
Summary of the method: as §1

[6] = target: T5, GST-NTL8 NAC domain (Arabidopsis thaliana, UniProt Q9XIN7 14-156); conditions: protein: recombinant; tags: GST; chain copies: 2; dsDNA, one strand shown
T5 sequence: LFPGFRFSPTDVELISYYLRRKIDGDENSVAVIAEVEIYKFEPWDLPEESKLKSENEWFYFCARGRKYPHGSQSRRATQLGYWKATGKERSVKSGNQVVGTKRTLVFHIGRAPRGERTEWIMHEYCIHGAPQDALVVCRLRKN
Summary of the method: as §1

[7] = target: T6, GST-SND1(1-203) (Arabidopsis thaliana, UniProt Q9LPI7 1-203); conditions: protein: recombinant; tags: GST; chain copies: 2; dsDNA, one strand shown
T6 sequence: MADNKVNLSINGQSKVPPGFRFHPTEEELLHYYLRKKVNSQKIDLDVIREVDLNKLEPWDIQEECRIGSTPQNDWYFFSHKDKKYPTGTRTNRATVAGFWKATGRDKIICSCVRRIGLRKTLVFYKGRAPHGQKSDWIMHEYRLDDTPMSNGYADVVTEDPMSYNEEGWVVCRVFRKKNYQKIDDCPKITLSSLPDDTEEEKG
Summary of the method: as §1

[8] = target: T7, GST-VND3 NAC domain (Arabidopsis thaliana, UniProt Q9FH59 12-162); conditions: protein: recombinant; tags: GST; chain copies: 2; dsDNA, one strand shown
T7 sequence: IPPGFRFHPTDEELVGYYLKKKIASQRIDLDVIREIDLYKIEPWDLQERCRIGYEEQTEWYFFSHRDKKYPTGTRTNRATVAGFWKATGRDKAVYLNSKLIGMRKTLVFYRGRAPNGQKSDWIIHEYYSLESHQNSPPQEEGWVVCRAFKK
Summary of the method: as §1

[9] = target: GST-WRKY1(266-371) (Arabidopsis thaliana, UniProt Q9SI37 266-371); conditions: protein: recombinant; tags: GST; dsDNA, one strand shown
GST-WRKY1(266-371), sequence (Q9SI37 266-371): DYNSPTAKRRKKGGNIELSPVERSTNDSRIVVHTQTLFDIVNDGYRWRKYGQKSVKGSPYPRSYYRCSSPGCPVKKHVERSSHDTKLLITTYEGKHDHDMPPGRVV
Summary of the method: as §1

[10] = target: T8, GST-VND7 NAC domain (Arabidopsis thaliana, UniProt Q9C8W9 9-158); conditions: protein: recombinant; tags: GST; chain copies: 2; dsDNA, one strand shown
T8 sequence: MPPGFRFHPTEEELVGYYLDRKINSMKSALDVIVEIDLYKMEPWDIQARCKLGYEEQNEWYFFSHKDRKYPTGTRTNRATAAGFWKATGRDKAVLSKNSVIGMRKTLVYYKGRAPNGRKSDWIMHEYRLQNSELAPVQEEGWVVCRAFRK
Summary of the method: as §1

[11] = target: T9, GST-ANAC055(1-171) (Arabidopsis thaliana, UniProt Q9LDY8 1-171); conditions: protein: recombinant; tags: GST; chain copies: 2; dsDNA, one strand shown
T9 sequence: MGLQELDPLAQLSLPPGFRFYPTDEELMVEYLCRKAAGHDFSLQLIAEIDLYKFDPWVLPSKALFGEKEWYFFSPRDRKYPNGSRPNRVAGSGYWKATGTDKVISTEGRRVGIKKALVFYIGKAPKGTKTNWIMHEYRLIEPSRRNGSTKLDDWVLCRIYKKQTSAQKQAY
Summary of the method: as §1

[12] = target: T10, GST-ATAF1 NAC domain (Arabidopsis thaliana, UniProt Q39013 7-158); conditions: protein: recombinant; tags: GST; chain copies: 2; dsDNA, one strand shown
T10 sequence: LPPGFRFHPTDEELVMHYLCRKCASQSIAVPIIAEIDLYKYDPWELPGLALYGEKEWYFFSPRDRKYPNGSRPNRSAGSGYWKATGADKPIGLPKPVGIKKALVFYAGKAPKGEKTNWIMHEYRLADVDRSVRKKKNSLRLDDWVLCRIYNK
Summary of the method: as §1

[13] = target: T11, GST-NAP(1-166) (Arabidopsis thaliana, UniProt O49255 1-166); conditions: protein: recombinant; tags: GST; chain copies: 2; dsDNA, one strand shown
T11 sequence: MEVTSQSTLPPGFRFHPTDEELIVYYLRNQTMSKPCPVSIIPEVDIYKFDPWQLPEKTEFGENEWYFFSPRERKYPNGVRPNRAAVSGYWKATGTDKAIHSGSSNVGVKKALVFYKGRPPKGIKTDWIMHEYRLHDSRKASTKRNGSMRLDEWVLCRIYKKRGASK
Summary of the method: as §1

CTTCCTTA was tested, and the binding signal [1] was 0.158 E-score, the binding signal [2] was 0.447 E-score and the binding signal [3] was 0.0721 E-score. The binding signal [4] was 0.104 E-score, the binding signal [5] was 0.151 E-score and the binding signal [6] was 0.223 E-score. The binding signal [7] was 0.21 E-score, the binding signal [8] was 0.0785 E-score and the binding signal [9] was 0.0845 E-score.
For CCTTACCC, the binding signal [2] was 0.366 E-score, the binding signal [4] was 0.0872 E-score and the binding signal [6] was 0.404 E-score. For the same sequence, the binding signal [7] was 0.167 E-score, the binding signal [8] was 0.0668 E-score and the binding signal [10] was 0.0637 E-score.
GCACGCTA gave a binding signal [1] of 0.445 E-score, a binding signal [3] of 0.207 E-score and a binding signal [11] of 0.117 E-score. For the same sequence, the binding signal [4] was 0.474 E-score, the binding signal [5] was 0.173 E-score and the binding signal [7] was 0.409 E-score. It also gave a binding signal [8] of 0.111 E-score and a binding signal [10] of 0.0845 E-score.
ATGGCGTA was tested, and the binding signal [1] was 0.393 E-score, the binding signal [12] was 0.185 E-score and the binding signal [4] was 0.426 E-score. It also gave a binding signal [13] of 0.184 E-score, a binding signal [5] of 0.299 E-score and a binding signal [7] of 0.452 E-score. It also gave a binding signal [8] of 0.149 E-score and a binding signal [10] of 0.192 E-score.
Sequence AATTACGC has a binding signal [1] of 0.17 E-score, a binding signal [11] of 0.155 E-score and a binding signal [12] of 0.18 E-score. The binding signal [4] was 0.243 E-score, the binding signal [13] was 0.144 E-score and the binding signal [5] was 0.199 E-score. The binding signal [7] was 0.428 E-score, the binding signal [8] was 0.119 E-score and the binding signal [10] was 0.13 E-score.
In the case of GGTCAAAA, the binding signal [1] is reported as 0.0966 E-score, the binding signal [2] is reported as 0.101 E-score and the binding signal [11] is reported as 0.0727 E-score. It also gave a binding signal [6] of 0.116 E-score, a binding signal [7] of 0.123 E-score and a binding signal [8] of 0.0741 E-score. The binding signal [9] was 0.478 E-score.
With CACGCCAA the binding signal [1] was 0.443 E-score, the binding signal [3] was 0.185 E-score and the binding signal [11] was 0.159 E-score. It also gave a binding signal [12] of 0.16 E-score, a binding signal [4] of 0.451 E-score and a binding signal [13] of 0.114 E-score. It also gave a binding signal [5] of 0.3 E-score, a binding signal [6] of 0.0657 E-score and a binding signal [7] of 0.334 E-score. It also gave a binding signal [8] of 0.0966 E-score and a binding signal [10] of 0.114 E-score.
Work on GCACGGAA yielded a binding signal [1] of 0.388 E-score, a binding signal [3] of 0.472 E-score and a binding signal [11] of 0.457 E-score. For the same sequence, the binding signal [12] was 0.357 E-score, the binding signal [4] was 0.413 E-score and the binding signal [13] was 0.437 E-score. For the same sequence, the binding signal [5] was 0.2 E-score, the binding signal [6] was 0.193 E-score and the binding signal [7] was 0.156 E-score. For the same sequence, the binding signal [8] was 0.402 E-score and the binding signal [10] was 0.453 E-score.
CACGTTAG was tested, and the binding signal [1] was 0.387 E-score, the binding signal [11] was 0.0916 E-score and the binding signal [12] was 0.13 E-score. The binding signal [4] was 0.412 E-score, the binding signal [13] was 0.0974 E-score and the binding signal [5] was 0.117 E-score. It also gave a binding signal [7] of 0.237 E-score, a binding signal [8] of 0.164 E-score and a binding signal [10] of 0.0853 E-score.
ACGTTACC showed a binding signal [1] of 0.458 E-score, a binding signal [3] of 0.263 E-score and a binding signal [11] of 0.197 E-score. It also gave a binding signal [12] of 0.195 E-score, a binding signal [4] of 0.467 E-score and a binding signal [13] of 0.218 E-score. For the same sequence, the binding signal [5] was 0.331 E-score, the binding signal [6] was 0.384 E-score and the binding signal [7] was 0.462 E-score. For the same sequence, the binding signal [8] was 0.249 E-score and the binding signal [10] was 0.176 E-score.
TTAAGAAA showed a binding signal [1] of 0.151 E-score, a binding signal [2] of 0.461 E-score and a binding signal [11] of 0.0935 E-score. The binding signal [12] was 0.195 E-score, the binding signal [4] was 0.227 E-score and the binding signal [5] was 0.142 E-score. The binding signal [6] was 0.273 E-score, the binding signal [7] was 0.367 E-score and the binding signal [8] was 0.0817 E-score. For the same sequence, the binding signal [9] was 0.116 E-score.
Work on TCGGTCAA yielded a binding signal [1] of 0.132 E-score, a binding signal [2] of 0.0645 E-score and a binding signal [11] of 0.0819 E-score. For the same sequence, the binding signal [13] was 0.097 E-score, the binding signal [5] was 0.0703 E-score and the binding signal [7] was 0.0612 E-score. For the same sequence, the binding signal [8] was 0.0724 E-score and the binding signal [9] was 0.49 E-score.
Sequence CAGTCAAC has a binding signal [1] of 0.0753 E-score, a binding signal [12] of 0.084 E-score and a binding signal [7] of 0.0832 E-score. It also gave a binding signal [8] of 0.0605 E-score and a binding signal [9] of 0.491 E-score.
With ACGTTACA the binding signal [1] was 0.354 E-score, the binding signal [11] was 0.157 E-score and the binding signal [12] was 0.244 E-score. For the same sequence, the binding signal [4] was 0.404 E-score, the binding signal [13] was 0.23 E-score and the binding signal [5] was 0.222 E-score. It also gave a binding signal [7] of 0.362 E-score, a binding signal [8] of 0.217 E-score and a binding signal [10] of 0.153 E-score.
GACACGGC was tested, and the binding signal [1] was 0.235 E-score, the binding signal [3] was 0.42 E-score and the binding signal [11] was 0.351 E-score. For the same sequence, the binding signal [12] was 0.278 E-score, the binding signal [4] was 0.387 E-score and the binding signal [13] was 0.237 E-score. For the same sequence, the binding signal [6] was 0.0582 E-score, the binding signal [7] was 0.116 E-score and the binding signal [8] was 0.328 E-score. For the same sequence, the binding signal [10] was 0.348 E-score.
